The values below come from PubChem BioAssay.

Several values for one entry are separate records, joined by “and”; a condition that tells them apart may be missing. Identical values can stand only once. Records with an inconclusive call do not appear. Activity calls are given as the source filed them.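 The calls were made as follows, unless noted: active = response below a set limit, under 55% cells CD8-positive and vesicle-bound, and CD8 cells' 90th-percentile brightness under 279; inactive = the rest.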

A short description of the first assay: yeast AGP1-GFP level changes, GLN3 branch – cell-based, multiplex flow cytometry, S. cerevisiae, primary screen (AID 1887;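 active = GFP signal above the screen-wide mean plus 3 SD, that is over about 124.5% of the solvent control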). The following applies: 3 h, at 10 µM, stronger effect = higher value.
On to `C[N+]1(C)CCc2cc3c(cc2[C@H]1[C@@H]1OC(=O)c2c1ccc1c2OCO1)OCO3`, for which the GFP response, % of DMSO is 100% (inactive) and 93.4% (inactive).
For `COc1ccc(NC2=NCC(C)S2)cc1` (stereo not drawn), the GFP response, % of DMSO was 96% (inactive).
In the case of `CC12CN3CC(C)(CN(C1)C3c1cccs1)C2O` (stereo not drawn), the GFP response, % of DMSO is 104% (inactive).
The same measure, in the same setting: the result for `O=C1NCCN2CCCC12` (stereo not drawn) reads 102% (inactive); that for `NNC(=O)c1ccc(Cl)cc1`, 102% (inactive); that for `CN1CCN(C(=O)OC2c3nccnc3C(=O)N2c2ccc(Cl)cn2)CC1` (stereo not drawn), 106% (inactive).
With `O=c1[nH]c2ccccc2n1C1CCN(CCCC(c2ccc(F)cc2)c2ccc(F)cc2)CC1`, the GFP response, % of DMSO was 120% (inactive).
The same measure, in the same setting: the figure for `O=C1NC(=O)C2(Cc3ccccc3N3CCCC32)C(=O)N1c1ccc(Cl)cc1` (stereo not drawn) is 97.5% (inactive); for `CC1CCC[C@H](O)CCCCCc2cc(O)cc(O)c2C(=O)O1` (stereo partly drawn) it is 109% (inactive).
Take `O=c1cccc2n1C[C@H]1C[C@@H]2CN2CCCC[C@@H]12`: the GFP response, % of DMSO was 98.1% (inactive).
`CC(=O)OC1C2CCC1C(N1CCCC1)CC2` (stereo not drawn): the GFP response, % of DMSO was 115% (inactive).
In the case of `CCOc1ccc(C2C(C#N)=C(N)Oc3c2c(=O)oc2ccccc32)cc1` (stereo not drawn), the GFP response, % of DMSO was 101% (inactive).
With `COc1cc2c3cc1Oc1cc(ccc1O)C[C@@H]1c4c(cc(OC)c(O)c4Oc4ccc(cc4)C[C@H]3N(C)CC2)CCN1C`, the GFP response, % of DMSO is 90.5% (inactive).
On to `CN1CC[C@@]23CCCC[C@@H]2[C@@H]1Cc1ccc(O)cc13`, for which the GFP response, % of DMSO is 100% (inactive).
In the case of `O=c1c2ccccc2[se]n1-c1ccccc1`, the GFP response, % of DMSO is 99.2% (inactive).
As to `CC[N+]1(C)CCCC(OC(=O)C(O)(c2ccccc2)c2ccccc2)C1` (stereo not drawn), the GFP response, % of DMSO is 119% (inactive).
For the compound `C[C@]12CCC(=O)C=C1CCC1C2CC[C@@]2(C)C1CC[C@@]2(O)CC#N` (stereo partly drawn), the GFP response, % of DMSO is 98% (inactive).
Take `C[C@H]1CC[C@@]2(C)[C@@H](CC[C@@H]3[C@@H]2CC[C@]2(C)[C@@H](O)CC[C@@H]32)C1`: the GFP response, % of DMSO was 102% (inactive).
In the case of `C[C@H]1OC[C@@H](C[N+](C)(C)C)O1`, the GFP response, % of DMSO was 96.2% (inactive).
The same measure, in the same setting: the result for `CC(C)(C)C(O)C(Oc1ccc(Cl)cc1)n1cncn1` (stereo not drawn) reads 115% (inactive); that for `C[C@@H]1O[C@@H](O[C@H]2C[C@@H](O)[C@]3(CO)[C@H]4[C@H](O)C[C@]5(C)[C@@H](C6COC(=O)C6)CC[C@]5(O)[C@@H]4CC[C@]3(O)C2)[C@H](O)[C@H](O)[C@H]1O` (stereo partly drawn), 119% (inactive).
Same read-out and setting: the result for `CC(=O)c1ccc(-c2ccccc2)cc1` reads 103% (inactive); that for `CCOC(=O)c1cc2c(cn1)[nH]c1ccccc12`, 94.5% (inactive).

The next assay is described as follows: reduced mouse 2C T cell binding to pMHC/ICAM-1 vesicles – MLPCN validation set, flow cytometry, LFA-1/ICAM-1 modulator project, pilot screen (AID 2523). The following applies: 2C mouse CD8+ T cells, at 7 µM, stronger effect = lower value; double positive events: measured here: CD8+/vesicle+ event percentage.
`CN1C[C@H](CNC(=O)OCc2ccccc2)C[C@@H]2c3cccc4c3c(cn4C)C[C@H]21`: the double positive events was found to be 63.3% and the vesicle binding response is 365% (inactive).
Taken in the same sequence, the figures for `C[N+]1(C)C2CCC1CC(OC(=O)C(CO)c1ccccc1)C2` (stereo not drawn) were 61.8% and 233% (inactive).
Turning to `CCC1(c2ccccc2)C(=O)N(COC)C(=O)N(COC)C1=O`, the vesicle binding response was 148% (inactive) and the double positive events is 62.2%.
With `CCn1c(O)c(C(=O)CC2NCCc3ccccc32)c(=O)n(CC)c1=S` (stereo not drawn), the vesicle binding response was 186% (inactive) and the double positive events was found to be 55.8%.
For `NC(=O)CN1CCCC1=O`, the double positive events stood at 54.5% and the vesicle binding response was 191% (inactive).
For the compound `Cc1ccsc1C(=O)C1CCCN(Cc2cc3ccccc3o2)C1` (stereo not drawn), the double positive events amounted to 59.8% and the vesicle binding response was 51.3% (inactive).
Regarding `CN1C2CCC1CC(OC(=O)c1ccc(Cl)cc1)C2` (stereo not drawn), the vesicle binding response was 228% (inactive) and the double positive events is 62.2%.
Turning to `Cn1c(O)c(C=NCCc2c[nH]c3ccccc23)c(=O)n(C)c1=O`, the vesicle binding response is 17400% (inactive) and the double positive events came out at 76.2%.
Regarding `CC12CN3CC(C)(CN(C1)C3c1cccs1)C2=O` (stereo not drawn), the double positive events is 63% and the vesicle binding response is 181% (inactive).
For the compound `[N-]=[N+]=CC(=O)OC[C@H](N)C(=O)O`, the vesicle binding response is 133% (inactive) and the double positive events amounted to 64.4%.
Take `COP(=O)(OC)C(O)C(Cl)(Cl)Cl` (stereo not drawn): the vesicle binding response is 230% (inactive) and the double positive events was 62.8%.
`CC(C)[N+](C)(CCC(C(N)=O)(c1ccccc1)c1ccccc1)C(C)C`: the vesicle binding response is 144% (inactive) and the double positive events is 61.6%.
`C[C@@]1(CO)[C@H](O)CC[C@@]2(C)[C@H]1CC[C@H]1C[C@@H]3C[C@@]12CC[C@]3(O)CO`: the double positive events came out at 62.9% and the vesicle binding response was 225% (inactive).
Take `O=C1CCCC2=C1C(c1cccnc1)Nc1ccccc1N2` (stereo not drawn): the vesicle binding response is 211% (inactive) and the double positive events was 64.4%.
Taken in the same sequence, the figures for `O=c1[nH]c(=S)n(-c2ccccc2)c(O)c1/C=N/N1CCCCC1c1cccnc1` (stereo not drawn) were 885% (inactive) and 64%.
As to `Clc1ccc(C2NCCc3[nH]cnc32)cc1` (stereo not drawn), the vesicle binding response was 244% (inactive) and the double positive events came out at 60.8%.
As for `Cc1ccc(-n2c(C)cc(/C=C3/C(=O)NC(=O)N(C)C3=O)c2C)cc1`, the double positive events turned out to be 64.1% and the vesicle binding response was 164% (inactive).
In the case of `C[N+]1(C)CCc2cc3c(cc2[C@H]1[C@@H]1OC(=O)c2c1ccc1c2OCO1)OCO3`, the double positive events is 60.5% and 65.5%; the vesicle binding response is 128% (inactive) and 1190% (inactive).
For the compound `COc1ccc(NC2=NCC(C)S2)cc1` (stereo not drawn), the double positive events amounted to 69.5% and the vesicle binding response was 150% (inactive).
For the compound `CC12CN3CC(C)(CN(C1)C3c1cccs1)C2O` (stereo not drawn), the double positive events is 67% and the vesicle binding response was 976% (inactive).
Regarding `O=C1NCCN2CCCC12` (stereo not drawn), the double positive events worked out at 58.7% and the vesicle binding response was 108% (inactive).
Turning to `NNC(=O)c1ccc(Cl)cc1`, the double positive events worked out at 56.2% and the vesicle binding response is 114% (inactive).
For `CN1CCN(C(=O)OC2c3nccnc3C(=O)N2c2ccc(Cl)cn2)CC1` (stereo not drawn), the double positive events came out at 58.9% and the vesicle binding response is 6590% (inactive).
On to `O=c1[nH]c2ccccc2n1C1CCN(CCCC(c2ccc(F)cc2)c2ccc(F)cc2)CC1`, for which the double positive events worked out at 56.5% and the vesicle binding response is 184% (inactive).
As for `O=C1NC(=O)C2(Cc3ccccc3N3CCCC32)C(=O)N1c1ccc(Cl)cc1` (stereo not drawn), the double positive events worked out at 64.8% and the vesicle binding response was 186% (inactive).
Taken in the same sequence, the figures for `CC1CCC[C@H](O)CCCCCc2cc(O)cc(O)c2C(=O)O1` (stereo partly drawn) were 62.7% and 174% (inactive).
With `O=c1cccc2n1C[C@H]1C[C@@H]2CN2CCCC[C@@H]12`, the vesicle binding response was 124% (inactive) and the double positive events is 61.7%.
Take `CC(=O)OC1C2CCC1C(N1CCCC1)CC2` (stereo not drawn): the vesicle binding response was 162% (inactive) and the double positive events is 67.3%.
For `CCOc1ccc(C2C(C#N)=C(N)Oc3c2c(=O)oc2ccccc32)cc1` (stereo not drawn), the vesicle binding response was 213% (inactive) and the double positive events stood at 59.3%.
For `COc1cc2c3cc1Oc1cc(ccc1O)C[C@@H]1c4c(cc(OC)c(O)c4Oc4ccc(cc4)C[C@H]3N(C)CC2)CCN1C` the same measures were 214% (inactive) and 56.5%.
For `CN1CC[C@@]23CCCC[C@@H]2[C@@H]1Cc1ccc(O)cc13` the same measures were 47.7% (inactive) and 60.4%.
`O=c1c2ccccc2[se]n1-c1ccccc1`: the vesicle binding response is 111% (inactive) and the double positive events was determined as 57.5%.
In the case of `CC[N+]1(C)CCCC(OC(=O)C(O)(c2ccccc2)c2ccccc2)C1` (stereo not drawn), the vesicle binding response is 160% (inactive) and the double positive events amounted to 61%.
As to `C[C@]12CCC(=O)C=C1CCC1C2CC[C@@]2(C)C1CC[C@@]2(O)CC#N` (stereo partly drawn), the double positive events was found to be 71.1% and the vesicle binding response is 961% (inactive).
With `C[C@H]1CC[C@@]2(C)[C@@H](CC[C@@H]3[C@@H]2CC[C@]2(C)[C@@H](O)CC[C@@H]32)C1`, the double positive events turned out to be 61% and the vesicle binding response was 376% (inactive).
Taken in the same sequence, the figures for `C[C@H]1OC[C@@H](C[N+](C)(C)C)O1` were 62.3% and 144% (inactive).
Turning to `CC(C)(C)C(O)C(Oc1ccc(Cl)cc1)n1cncn1` (stereo not drawn), the double positive events was 62% and the vesicle binding response is 218% (inactive).
Turning to `C[C@@H]1O[C@@H](O[C@H]2C[C@@H](O)[C@]3(CO)[C@H]4[C@H](O)C[C@]5(C)[C@@H](C6COC(=O)C6)CC[C@]5(O)[C@@H]4CC[C@]3(O)C2)[C@H](O)[C@H](O)[C@H]1O` (stereo partly drawn), the vesicle binding response is 183% (inactive) and the double positive events amounted to 62.7%.
As to `CC(=O)c1ccc(-c2ccccc2)cc1`, the vesicle binding response was 339% (inactive) and the double positive events amounted to 63.6%.
On to `CCOC(=O)c1cc2c(cn1)[nH]c1ccccc12`, for which the double positive events was 59.3% and the vesicle binding response was 102% (inactive).
